According to PubChem BioAssay AID1159580 (chemical genetic matrix, 2015):
“And” between values parts separate entries of the source, which are not always exact repeats. Equal values may be shown once. Hit rate of the full screen: of about 5,500 compounds, about 2,000 (36%) were called active. Inconclusive results (about 18%) are left out. Cut-off read from the data, not from the text of the source: active = normalized growth mostly below about 0.91 (no sharp cut-off); inconclusive = no clear call, values can overlap the other calls; inactive = mostly above about 0.92. The list shows a part of the results.

Experiment: chemical genetic growth profiling, strain panel (AID 1159580);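 note: tested at 20 µM; growth read once vehicle control cultures reached saturation at 30 °C; 1 = growth at the plate median or of vehicle wells; lower values mean less growth of the strain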
Settings: S. cerevisiae deletion strains, growth OD

Measured: normalized growth

Cc1cc(C)cc(OCC2CNC(=O)O2)c1 (stereo unspecified)
inactive: locus YAL013W, strain DEP1, active compounds read low 1.01 | locus YAL021C, strain ccr4, active compounds read low 0.995 | locus YAL026C, strain drs2, active compounds read low 0.977 | locus YAL030W, strain snc1, active compounds read low 0.984 | locus YBL061C, strain skt5, active compounds read low 0.97 | locus YBR009C, strain hhf1, active compounds read low 0.985 | locus YBR021W, strain FUR4, active compounds read low 1.02 | locus YBR023C, strain chs3, active compounds read low 0.972 | locus YBR171W, strain sec66, active compounds read low 0.963 | locus YBR229C, strain ROT2, active compounds read low 1 | locus YBR231C, strain swc5, active compounds read low 0.992 | locus YBR279W, strain paf1, active compounds read low 0.969 | locus YCL011C, strain gbp2, active compounds read low 0.977 | locus YCL016C, strain dcc1, active compounds read low 0.979 | locus YCL029C, strain bik1, active compounds read low 1.01 | locus YCL061C, strain MRC1, active compounds read low 0.973 | locus YCL069W, strain vba3, active compounds read low 0.975 | locus YCR088W, strain abp1, active compounds read low 0.977 | locus YDL005C, strain med2, active compounds read low 0.97 | locus YDL035C, strain GPR1, active compounds read low 1.02 | locus YDL040C, strain nat1, active compounds read low 0.972 | locus YDL074C, strain BRE1, active compounds read low 1.03 | locus YDL101C, strain DUN1, active compounds read low 1.02 | locus YDL134C, strain PPH21, active compounds read low 1.02 | locus YDL185W, strain tfp1, active compounds read low 1.02 | locus YDL192W, strain arf1, active compounds read low 1.01 | locus YDR001C, strain nth1, active compounds read low 0.979 | locus YDR069C, strain doa4, active compounds read low 0.986 | locus YDR101C, strain arx1, active compounds read low 1.01 | locus YDR137W, strain rgp1, active compounds read low 0.92 | locus YDR150W, strain NUM1, active compounds read low 1.02 | locus YDR159W, strain sac3, active compounds read low 0.986 | locus YDR162C, strain NBP2, active compounds read low 1.03 | locus YDR195W, strain ref2 0.97 | locus YDR297W, strain sur2, active compounds read low 0.976 | locus YDR318W, strain mcm21, active compounds read low 1.02 | locus YDR334W, strain swr1, active compounds read low 0.966 | locus YDR335W, strain msn5, active compounds read low 0.971 | locus YDR388W, active compounds read low 1.01 | locus YDR392W, strain spt3, active compounds read low 0.983 | locus YDR502C, strain sam2, active compounds read low 1.02 | locus YEL003W, strain gim4, active compounds read low 0.981 | locus YEL037C, strain rad23, active compounds read low 0.979 | locus YEL061C, strain CIN8 (second series), active compounds read low 0.966 | locus YEL061C, strain CIN8, active compounds read low 1 | locus YER015W, strain faa2, active compounds read low 0.982 | locus YER016W, strain bim1, active compounds read low 0.983 | locus YER110C, active compounds read low 1.01 | locus YER111C, strain swi4, active compounds read low 0.971 | locus YER155C, strain BEM2 (second series), active compounds read low 0.972 | locus YER155C, strain BEM2, active compounds read low 1.02 | locus YER167W, strain BCK2, active compounds read low 1.02 | locus YGL078C, strain dbp3, active compounds read low 1.01 | locus YGL086W, strain mad1, active compounds read low 1.01 | locus YGL167C, strain pmr1, active compounds read low 0.971 | locus YGL173C, strain kem1, active compounds read low 0.966 | locus YGL227W, strain vid30, active compounds read low 0.972 | locus YGL240W, strain doc1, active compounds read low 0.976 | locus YGL248W, strain PDE1, active compounds read low 1.01 | locus YGL253W, strain hxk2, active compounds read low 0.97 | locus YGR078C, strain PAC10, active compounds read low 1.01 | locus YGR135W, strain pre9, active compounds read low 0.998 | locus YGR229C, strain SMI1, active compounds read low 1.02 | locus YGR252W, strain gcn5, active compounds read low 1 | locus YHR013C, strain ard1, active compounds read low 0.928 | locus YHR027C, strain rpn1, active compounds read low 0.964 | locus YHR030C, strain SLT2, active compounds read low 1.01 and 1.04 | locus YHR079C, strain IRE1 (second series), active compounds read low 1.02 | locus YHR079C, strain IRE1, active compounds read low 1.05 | locus YHR094C, strain hxt1, active compounds read low 1.02 | locus YHR129C, strain ARP1, active compounds read low 1.02 | locus YHR142W, strain chs7, active compounds read low 0.968 | locus YHR200W, strain rpn10, active compounds read low 1.02 | locus YIL066C, strain RNR3, active compounds read low 1.02 | locus YIL073C, strain SPO22, active compounds read low 1.03 | locus YIL125W, strain kgd1, active compounds read low 1.01 | locus YIR030C, strain dcg1, active compounds read low 1.02 | locus YJL092W, strain hpr5, active compounds read low 0.972 | locus YJL095W, strain BCK1 (second series), active compounds read low 0.971 | locus YJL095W, strain BCK1, active compounds read low 1.01 and 1.02 | locus YJL115W, strain asf1, active compounds read low 0.965 | locus YJL129C, strain trk1, active compounds read low 0.974 | locus YJL134W, strain LCB3, active compounds read low 1.02 | locus YJL154C, strain vps35, active compounds read low 0.973 | locus YJL164C, strain tpk1, active compounds read low 0.98 | locus YJL166W, strain qcr8, active compounds read low 0.981 | locus YJL168C, strain set2, active compounds read low 1.02 | locus YJL187C, strain SWE1 (second series), active compounds read low 1.01 | locus YJL187C, strain SWE1, active compounds read low 0.982 | locus YJR043C, strain POL32, active compounds read low 1.02 | locus YJR066W, strain TOR1, active compounds read low 0.99
